# Shown are actives, neighbours in structure and some others; about 6.8% of the full set was active somewhere.
# SW480 rerep: induces DNA re-replication in SW480 colon adenocarcinoma cells; Potency, µM (titrated, usually from 46.1 µM), without a hit: at the highest dose re-replication activation, actives largely listed as activators; 340,000 compounds, 1.8% hits; SW480 DNA re-replication, Hoechst DNA content imaging, 48 h; also: % of control where 0% means no effect; nearly all actives have a fitted effect of over 55% in size
#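 Readout is total intensity of Hoechst-stained nuclei, excited at 405 nm and collected at 500-530 nm. Compound treatment lasted 48 hr at 37 C in 5% CO2 before staining.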
# KB-3-1 cytotox: kills parental KB-3-1 adenocarcinoma cells. KB-3-1 viability, CellTiter-Glo ATP luminescence, 72 h. Potency, µM (series often up to 46.1 µM), actives largely listed as cytotoxic. 400,000 compounds, 1.4% hits; also: % is scaled to controls: 0 for no effect and ±100 for the full control effect; nearly all actives have a fitted effect of over 60% in size
#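 Parental KB-3-1 viability, qHTS format: 72 h compound exposure, 37 °C; CellTiter-Glo; media-only wells and DMSO plates as controls; concentration-effect fits on corrected data.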
# TSG101-PTAP inh: blocks PTAP/TSG101 interaction to inhibit HIV-1 budding; 340,000 tested, under 10 active; AID 493005; Fluorescence polarization, FITC-PTAP peptide / Tsg101 binding; Potency, µM (top dose mostly 115 µM), for the others: top-dose activity change, negative = inhibition, most hits filed as inhibitors; Q99816; active = well fitted inhibition curve with a large enough effect in the main read-out, with a control signal flat, not every such curve was filed as active; inconclusive = small, poorly fitted or top-dose-only effect, or effect the other way, or a change in a side signal; inactive = no such curve, though single readings can be large or run the other way; also: % of control where 0% means no effect
# Target sequence (Q99816 whole entry, looked up): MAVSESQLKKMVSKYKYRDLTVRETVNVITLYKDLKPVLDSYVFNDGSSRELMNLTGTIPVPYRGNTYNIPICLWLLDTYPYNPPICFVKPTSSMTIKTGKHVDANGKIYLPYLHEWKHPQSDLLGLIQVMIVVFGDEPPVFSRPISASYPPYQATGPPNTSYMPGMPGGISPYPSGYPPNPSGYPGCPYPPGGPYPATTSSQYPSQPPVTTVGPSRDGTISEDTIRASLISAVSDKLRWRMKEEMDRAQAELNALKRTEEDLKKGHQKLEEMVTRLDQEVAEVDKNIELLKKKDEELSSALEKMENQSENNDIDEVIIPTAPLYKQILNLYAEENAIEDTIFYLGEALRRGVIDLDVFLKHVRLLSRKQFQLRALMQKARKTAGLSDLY
#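 Compounds were pin-transferred onto Tsg101 binding domain (10 uM final) in HEPES pH 7.5 buffer, then FITC-PTAP peptide was added at 50 nM final. After 20 min at RT, polarization reported peptide displacement across a qHTS concentration series.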
# PINK1 expr mod: PINK1 expression modulation. PINK1 immunofluorescence, high-content cytometry, 24 h. Potency, µM (top dose mostly 76.6 µM), inactives show top-dose activation (PINK1 increase), actives largely listed as activators. 410,000 compounds, 0.2% hits. AID 624263; active = well fitted activation curve with a large enough effect; inconclusive = small, poorly fitted or top-dose-only effect; cell line not stated here; also: % of control where 0% means no effect; nearly all actives have a fitted effect of over 65% in size
#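 Readout is PINK1 immunofluorescence, quantified alongside mitochondrial, cell and nuclear markers by laser-scanning microplate cytometry. Cells from a stable line were exposed to compound titrations (5 concentrations) for 24 hours, with CCCP controls.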
# MCF10A rerep: inducers of DNA re-replication in MCF 10A breast cells. MCF 10A DNA re-replication, Hoechst nuclear intensity, 48 h. Potency, µM (top dose mostly 46.1 µM), without a hit: at the top dose activity, positive = re-replication, actives largely listed as activators. 350,000 compounds, 2.9% hits; also: % of control where 0% means no effect; nearly all actives have a fitted effect of over 50% in size
# KB-V1 MDR tox: KB-V1 MDR subline cytotoxicity; Potency, µM (titrated, usually from 46.1 µM), usual class: cytotoxic; KB-V1 MDR cells viability, CellTiter-Glo, 72 h; 400,000 compounds, 3.4% hits; also: % is scaled to controls: 0 for no effect and ±100 for the full control effect; nearly all actives have a fitted effect of over 60% in size
#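 Cells of the MDR subline KB-V1 are plated, dosed with compound at multiple concentrations, and incubated 72 h at 37 degrees C; CellTiter-Glo is then added and luminescence read after 10 min.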
# The depositor's hits bear a star; i = inactive; ? = inconclusive; nt = not tested or not shown; [ ] = another dose, or the depositor's remark. Unless noted, calls follow the shape of the dose curve; as a rule, active = well fitted curve in the direction sought with a large enough effect; inconclusive = small, poorly fitted or top-dose-only effect, or another doubt; inactive = no such curve, though single readings can be large; an effect the other way counts as inactive or inconclusive. Potency is read from the fitted curve at half-maximal effect.
SMILES,SW480 rerep,KB-3-1 cytotox,TSG101-PTAP inh,PINK1 expr mod,MCF10A rerep,KB-V1 MDR tox
COc1ccc(CNC(=O)CCSc2nc(-c3ccc4c(c3)OCO4)cc(C(F)(F)F)n2)cc1,?,i,-6%,-1%,21µM*,?
CCn1c(SC/C=C/c2ccccc2)nnc1-c1cccs1,-4%,i,-4%,0%[38.3 µM],?,13µM*
COC(=O)/C(=C1/Oc2ccc(C(C)(C)C)cc2S1)C(F)(F)F,-7%,i,-1%,3%,-2%,?
COc1ccc(C(CC(=O)Nc2ccc(C(C)=O)cc2)N2Cc3ccccc3C2=O)cc1 (stereo not given),nt,nt,nt,1%,nt,nt
CC(CNC(=O)C1CCN(Cc2cc3ccccc3n2Cc2ccccc2)CC1)c1ccccc1 (stereo not given),nt,i,nt,2%,nt,i
COc1ccc(C)cc1NC(=O)c1ccc2c(c1)nnn2C1CCCC1,nt,i,nt,0%,nt,i
COc1ccc(S(=O)(=O)Nc2cc(SCC(=O)O)c(O)c3ccccc23)cc1,?,?,-7%,7%,-11%,?
COc1cccc(-n2nc(C#N)c(Cl)cc2=O)c1,?,?,1%,6%,4.5µM*,i
Cc1cc(C)c2nc(C)cc(N/N=C/c3ccc(O)cc3)c2c1,4.1µM*,?,-11%,-2%,15µM*,?
CCn1nc(C)c2c(-c3ccccc3)cc(=O)n(C(C)C(=O)NCCc3ccccc3)c21 (stereo not given),nt,i,nt,?,nt,i
Cc1ccc(CN2C(=O)C3(c4ccccc42)N(c2cccc(C(F)(F)F)c2)C(=O)CS3(=O)=O)cc1 (stereo not given),nt,i,nt,-4%,nt,i
COc1ccc(C)cc1NC(=O)N1CCC(CN2CCC(C)CC2)CC1,nt,i,nt,0%,nt,i
Cc1ccc(NS(=O)(=O)c2cc(-c3n[nH]c(=O)c4ccccc34)ccc2C)cc1,23µM*,12µM*,-5%,14%,?,21µM*
O=C(c1ccccc1)N1CCC(c2nc(-c3ccc(S(=O)(=O)NCC4CCCO4)cc3)no2)CC1 (stereo not given),7%,8.2µM*,-8%,nt,?,9.2µM*
CCCCOc1ccc(C(=O)NCc2cn3cccc(C)c3n2)cc1,nt,nt,nt,2%,nt,nt
O=C1C(=O)N(CCS(=O)(=O)c2ccccc2)c2ccc(Cl)cc21,?,16µM*,-4%,-1%,?,i
CCc1ccc(CNC(=O)CCc2c(C)nn(-c3ccc(N4CCCCC4)nn3)c2C)cc1,nt,nt,nt,1%,nt,nt
COc1cccc(NC(=O)c2ccc(NC(=O)C(C)(C)C)cc2)c1,-134%,i,-6%,2%,-6%,23µM*
O=C(CSc1nnnn1-c1ccc(Cl)cc1)Nc1cccnc1Cl,-4%,i,0%,3%,4%,16µM*
COc1cc(CN2CCc3nnc(C(NS(C)(=O)=O)C(C)C)n3CC2)ccc1F (stereo not given),nt,nt,nt,0%,nt,nt
O=C1CC(c2ccccc2)CC2=C1C=Nc1ccccc1N2 (stereo not given),15µM*,?,0%,3%,18µM*,?
c1ccc(-c2ccc(C3=Nn4c(nnc4-c4cc(-c5ccccc5)n[nH]4)SC3)cc2)cc1,?,?,0%,9%[38.3 µM],15µM*,16µM*
Cc1cccc(C)c1Nc1c(-c2ccccc2F)nc2cccc(C)n12,nt,i,nt,-1%,nt,i
Cc1cc(SCc2ccc(Cl)cc2Cl)nc(=O)[nH]1,?,?,-5%,1%,9.2µM*,i
COc1cc(C2C(=O)N(C3CCCCC3)CC(=O)N2Cc2ccc(C)cc2)ccc1OC(C)C (stereo not given),nt,nt,nt,2%,nt,nt
SMILES,SW480 rerep,KB-3-1 cytotox,TSG101-PTAP inh,PINK1 expr mod,MCF10A rerep,KB-V1 MDR tox
S=C1SCN(Cc2cccnc2)CN1Cc1ccccc1,11%,i,-4%,2%,85%,i
Cc1c(C)n2c(SCC(=O)Nc3cccc4ccccc34)nnc2[nH]c1=O,23µM*,i,-5%,1%,16%,i
C=C1C(=O)[C@]23C[C@H]1CCC2[C@@]1(C)C(C[C@@H]3O)[C@](C)(C(=O)OC)CC[C@@H]1O (stereo not given in full),nt,13µM*,nt,-1%,nt,i
CCCCOc1ccc(/C=C/C(=O)Nc2ccc([N+](=O)[O-])cc2C)cc1,0%,i,-2%,4%,-2%,i
CCc1ccc(/C=C(/C#N)c2nc(-c3ccc(C)cc3)cs2)cc1,nt,i,nt,3%,nt,?
O=C(CSc1nc2nc(-c3cccs3)cc(C(F)(F)F)c2c(=O)[nH]1)Nc1ccc(F)c(F)c1,-31%,15µM*,-1%,?,18µM*,?
CSc1ccc(Cl)c(C(=O)Nc2ccc(C)cn2)c1,26µM*,?,5%,6%,?,?
CNC(=S)N1N=C(c2cccs2)CC1c1ccc(OC)cc1 (stereo not given),-3%,i,0%,2%,?,i
Cc1cccc2cc(CNCCCN3CCCC3=O)c(N3CCN4CCCC4C3)nc12 (stereo not given),nt,nt,nt,1%,nt,nt
CCNC(=S)N/N=C1\CCCCc2ccccc21,-2%,i,0%,0%,28%,16µM*
COc1ccc2c(c1)OC(C)CN(CCNC(=O)C1CCOC1)C2 (stereo not given),nt,nt,nt,2%,nt,nt
COc1ccccc1N1CCN(C(=O)c2cnc(N3CCCCC3)c3ccccc23)CC1,nt,nt,nt,1%,nt,nt
CCn1nnc(-c2ccccc2NS(=O)(=O)c2ccc(S(=O)(=O)N3CCCCCC3)cc2)n1,-4%,i,-1%,?,-1%,i
CCOc1ccc(CN2CCN(Cc3ccc4c(c3)c3ccccc3n4CC)CC2)cc1,nt,nt,nt,2%,nt,nt
CCN(CC(=O)Nc1ccccc1OC)CC(=O)Nc1ccccc1-c1ccccc1,?,21µM*,-1%,1%,15µM*,8.2µM*
O=C(C1CCN(S(=O)(=O)c2cccnc2)CC1)N1CCN(c2cccc(Cl)c2)CC1,-8%,?,-3%,1%,1%,6.5µM*
CCn1c(=O)c2sccc2n2c(CCC(=O)Nc3ccc(C(C)C)cc3)nnc12,nt,i,nt,3%,nt,i
COc1cccc(/C=N/NC(=O)CCCC(=O)Nc2ccc(Br)cc2)c1,-5%,i,-2%,6%,4%,15µM*
CCCCCCCCCC[n+]1ccc(/C=C/c2c(C)[nH]c3ccccc23)c2ccccc21,nt,5.8µM*,nt,nt,nt,?
O=C(O)Cn1cc(/C=C/[N+](=O)[O-])c2ccccc21,1%,i,0%,0%,1%,?
